Values joined by “and” are separate entries in the source; they are usually repeats but may differ in a detail not shown here. Equal entries are not always repeated. Results filed as inconclusive are left out. Active and inactive are the calls of the source. Rule for the calls: active = hit-call score of the fitted dose curve at least 0.9, where 1 is the maximum; inconclusive = response in the unintended direction; inactive = score below 0.9.
What was measured:
[1] = ATG_XTT_Cytotoxicity: Cytotoxicity Assessment in the Attagene TRANS-FACTORIAL HepG2 Assay (AID 2283584)
Method in brief: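 XTT readout of cell number in transfected HepG2 cells, 24 h post-dosing; DMSO serves as negative control and baseline, with activity taken as loss of viability signal.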

[2] = TOX21_p53_BLA_p2_viability: Viability Assessment in the Tox21 HCT-116 p53 Agonism Beta-lactamase Assay, Phase 2 (AID 2283591);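 note: compound exposure lasted 16 h at 37 °C; actives lower the ATP signal meaning cytotoxicity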
Method in brief: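 Cytotoxicity readout: CellTiter-Glo ATP luminescence, 30 min at room temperature, after the beta-lactamase read. Cells were HCT116 exposed 16 h at 37C to compounds pin-transferred at 217-fold dilution from DMSO stocks.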

[3] = biological target: Cellular tumor antigen p53 (Homo sapiens) (UniProt P04637); assay: TOX21_p53_BLA_p2_ratio: Tox21 HCT-116 p53 Agonism Beta-lactamase Assay, Ratio, Phase 2 (AID 2283592)
Method in brief: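 In this cell-based reporter format, HCT116 cells were dosed with chemicals delivered from DMSO by 217-fold dilution and incubated 16 h at 37C. Emission at 460 and 530 nm after 2 h CCF4-AM loading provided the ratio, fitted upward versus DMSO.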

[4] = biological target: Cellular tumor antigen p53 (Homo sapiens) (UniProt P04637); assay: TOX21_p53_BLA_p3_ratio: Tox21 HCT-116 p53 Agonism Beta-lactamase Assay, Ratio, Phase 3 (AID 2283596)
Method in brief: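 HCT116 p53-bla cells (4000/well) given compound in DMSO (217-fold dilution) after 5 h, incubated 16 h at 37C. CCF4-AM substrate 2 h at room temperature; 460/530 nm emission ratio, gain fitted against DMSO.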

[5] = TOX21_p53_BLA_p4_viability: Viability Assessment in the Tox21 HCT-116 p53 Agonism Beta-lactamase Assay, Phase 4 (AID 2283597);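 note: hits lower the luminescence signal meaning cytotoxicity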
Method in brief: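 We seeded HCT116 p53 reporter cells at 4000/well and waited 5 h. We then added compounds in DMSO at a 217-fold dilution and incubated for 16 h. Viability was read as CellTiter-Glo luminescence after 30 min at RT.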

[6] = biological target: Cellular tumor antigen p53 (Homo sapiens) (UniProt P04637); assay: TOX21_p53_BLA_p5_ratio: Tox21 HCT-116 p53 Agonism Beta-lactamase Assay, Ratio, Phase 5 (AID 2283599)
Method in brief: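 Beta-lactamase reporter ratio (blue 460 nm over green 530 nm, 405 nm excitation) after 2 h CCF4-AM loading, in HCT-116 cells exposed 16 h at 37 C to compounds pinned at 217-fold dilution. Increases relative to DMSO baseline scored.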

[7] = TOX21_p53_BLA_p3_viability: Viability Assessment in the Tox21 HCT-116 p53 Agonism Beta-lactamase Assay, Phase 3 (AID 2283593);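 note: cells exposed to compound for 16 h before reading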
Method in brief: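 Cellular ATP was quantified by CellTiter-Glo luminescence, read after 30 min at room temperature. Beforehand, HCT116 cells (4000/well) received compound 5 h post-seeding, 217-fold diluted from DMSO, then incubated 16 h at 37C.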

[8] = TOX21_p53_BLA_p5_viability: Viability Assessment in the Tox21 HCT-116 p53 Agonism Beta-lactamase Assay, Phase 5 (AID 2283600)
Method in brief: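 Compounds, pinned from DMSO at 217-fold dilution, were left on the cells for 16 h. The viability endpoint was ATP content measured by CellTiter-Glo luminescence, where falling signal reflects cytotoxicity.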

[9] = biological target: Cellular tumor antigen p53 (Homo sapiens) (UniProt P04637); assay: TOX21_p53_BLA_p4_ratio: Tox21 HCT-116 p53 Agonism Beta-lactamase Assay, Ratio, Phase 4 (AID 2283601)
Method in brief: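 Signal is the blue/green (460nm/530nm) ratio of cleaved versus uncleaved CCF4-AM substrate, read after 2 h substrate loading. Cells were HCT116 carrying the p53-responsive beta-lactamase reporter, dosed 16 h at 37C, 5% CO2; CellTiter-Glo measured in parallel.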

Measured: AC50

Sequence of Cellular tumor antigen p53 (Homo sapiens) (P04637 whole entry, looked up): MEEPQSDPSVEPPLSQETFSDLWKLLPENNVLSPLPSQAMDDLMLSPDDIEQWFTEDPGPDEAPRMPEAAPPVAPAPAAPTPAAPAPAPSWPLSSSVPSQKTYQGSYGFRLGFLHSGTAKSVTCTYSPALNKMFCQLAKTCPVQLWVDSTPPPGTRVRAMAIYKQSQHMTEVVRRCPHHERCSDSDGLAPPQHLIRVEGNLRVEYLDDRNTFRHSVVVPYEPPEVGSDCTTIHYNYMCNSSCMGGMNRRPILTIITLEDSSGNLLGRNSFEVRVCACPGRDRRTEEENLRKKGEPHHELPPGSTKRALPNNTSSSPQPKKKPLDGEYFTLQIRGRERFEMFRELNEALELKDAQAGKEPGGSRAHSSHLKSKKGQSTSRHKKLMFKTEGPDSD

Oc1ccccc1Cc1ccccc1O
inactive: [1] | [2] | [3] | [4] | [5]

CCCCNS(=O)(=O)c1ccc(C)cc1
not listed: [7] | [8] | [9]
inactive: all other assays above

C=CC(=O)OCCCCCCOC(=O)C=C
active: [3] 69.1 µM and 66.7 µM | [4] 54.4 µM and 63.2 µM | [6] 42.4 µM and 63.2 µM
inactive: all other assays above

CCCCC(=O)O
inactive: all assays above

CC1(C)CCC[C@]2(C)[C@H]3CC(=O)O[C@]3(C)CC[C@@H]12
inactive: all assays above

CC(C)(C)C1CCC(=O)CC1
not listed: [5]
inactive: all other assays above

CC(=O)CCC=C(C)C
not listed: [5] | [9]
inactive: all other assays above

COc1ccc(C(=O)c2ccccc2)c(O)c1
not listed: [5]
inactive: all other assays above

CCCC/C=C/C=C\C=O
not listed: [7] | [9]
inactive: all other assays above

CCCCCCCCCCCC(=O)OCC
not listed: [5]
inactive: all other assays above

CC1OC(=O)C(C)OC1=O (centres undefined)
not listed: [5] | [6] | [9]
inactive: all other assays above

C/C=C/C=C/CCCCCCCO
not listed: [4] | [9]
inactive: all other assays above

O=C(O[C@@H]1Cc2c(O)cc(O)cc2O[C@@H]1c1cc(O)c(O)c(O)c1)c1cc(O)c(O)c(O)c1
inactive: all assays above

Cc1noc(NS(=O)(=O)c2ccc(N)cc2)c1C
inactive: all assays above

CC(C)=CCCC(C)=CC#N
not listed: [5] | [8]
inactive: all other assays above

CC(C)c1ccc(O)c(C(C)C)c1
active: [5] 44.7 µM | [9] 81 µM
inactive: all other assays above

CCCCC1C(=O)N(c2ccccc2)N(c2ccccc2)C1=O
inactive: all assays above

CCCCOCCOC(=O)COc1ccc(Cl)cc1Cl
not listed: [7] | [9]
inactive: all other assays above

c1ccc2c(c1)[nH]c1ccccc12
not listed: [5] | [9]
inactive: all other assays above

C=C(C)[C@@H]1CC=C(C)CC1
not listed: [3] | [8]
inactive: all other assays above

C=CC(C)(CCC=C(C)C)OC(=O)C=Cc1ccccc1 (centres undefined)
not listed: [3] | [6] | [9]
inactive: all other assays above

Nc1ccc(C(=O)OCCCOC(=O)c2ccc(N)cc2)cc1
not listed: [3] | [4] | [9]
inactive: all other assays above

Cc1cc(C)n(CO)n1
not listed: [3] | [5]
inactive: all other assays above

Nc1ccnc(=O)[nH]1
not listed: [4] | [6] | [7]
inactive: all other assays above

CC(C)CCCCCOC(=O)CS
not listed: [3] | [4] | [9]
inactive: all other assays above

O=S(=O)(O)c1ccc(Nc2nc(Nc3ccc(C=Cc4ccc(Nc5nc(Nc6ccc(S(=O)(=O)O)cc6)nc(N(CCO)CCO)n5)cc4S(=O)(=O)O)c(S(=O)(=O)O)c3)nc(N(CCO)CCO)n2)cc1
inactive: [1] | [2] | [3]
active: [4] 41.3 µM | [6] 42.6 µM | [9] 37.1 µM

C=CCCCCCCCCO
not listed: [7]
inactive: all other assays above

CC1=CCC(C(C)C)C=C1 (centres undefined)
inactive: [1] | [2] | [7]

CCCCCCCCCC(C)=O
inactive: [1] | [2] | [3] | [6]

CC(CCC(=O)O)(c1ccc(O)cc1)c1ccc(O)cc1
not listed: [2] | [9]
inactive: all other assays above

CCCCC(CC)COC(=O)/C=C/c1ccc(OC)cc1 (centres undefined)
inactive: [1] | [2] | [7] | [5] | [8]

CCCCOCC(C)O (centres undefined)
not listed: [5] | [7] | [9]
inactive: all other assays above

CCCCCCCCCCCCCCCCCCOS(=O)(=O)O
active: [7] 66.9 µM | [4] 86.5 µM
not listed: [3] | [9]
inactive: all other assays above

CC(C)C(=O)OCCOc1ccccc1
not listed: [5] | [7]
inactive: all other assays above

CN(C)Cc1cc(CN(C)C)c(O)c(CN(C)C)c1
not listed: [2] | [9]
inactive: all other assays above

CCOC(=O)c1ccc(C)cc1
inactive: [1] | [2] | [7] | [4] | [9]

C=C(C)C1CC=C(C)CC1 (centres undefined)
not listed: [3]
inactive: all other assays above

CC(=O)OCCc1ccccc1
not listed: [3] | [4] | [9]
inactive: all other assays above

c1ccc2cnccc2c1
inactive: [1] | [2] | [7] | [9]

O=C1CCCCCCCCCCC1
not listed: [5] | [6] | [7]
inactive: all other assays above

N#Cc1ccc(C2CCCc3cncn32)cc1 (centres undefined)
not listed: [4] | [5] | [7]
inactive: all other assays above

CCCCCCCCCCCCC
not listed: [3] | [5] | [7]
inactive: all other assays above

CCCCOC(=O)C(C)CC (centres undefined)
not listed: [7]
inactive: all other assays above

CC(=O)OC(C)c1ccccc1 (centres undefined)
not listed: [5] | [7] | [9]
inactive: all other assays above

CC(Cl)COP(=O)(OCC(C)Cl)OCC(C)Cl (centres undefined)
inactive: [1] | [2] | [7] | [5] | [6]

Cc1ccc(S(=O)(=O)N=C=O)cc1
not listed: [3] | [5]
inactive: all other assays above

CC(CC=O)CC(C)(C)C (centres undefined)
inactive: [1] | [2] | [4] | [5]

C=C(C)C(=O)OCCCCCCCCCCCC
not listed: [7]
inactive: all other assays above

CCCCCOC(=O)CCCCC
inactive: [1] | [3] | [7] | [4] | [5]

CCc1occc(=O)c1O
inactive: [1] | [2] | [8]

NC(=O)Nc1ccccc1
not listed: [3] | [7] | [8]
inactive: all other assays above

CC1=C(O)C(=O)C(C)O1 (centres undefined)
not listed: [4] | [5] | [7]
inactive: all other assays above

COC(C=C(C)CCC=C(C)C)OC
not listed: [5] | [7]
inactive: all other assays above

CC1CCC(C(C)(C)S)C(=O)C1 (centres undefined)
inactive: [1] | [4] | [5] | [6] | [9]

C=CCCCCCCCCC=O
inactive: [1] | [5] | [6] | [8]

CCC[Si](OC)(OC)OC
not listed: [2] | [3] | [8]
inactive: all other assays above

COc1cc(C)ccc1O
not listed: [2] | [3] | [7]
inactive: all other assays above

CC=C(C)C=CC=C(C)C
not listed: [2] | [3] | [8]
inactive: all other assays above

O=C(O)CC(C(=O)O)S(=O)(=O)O (centres undefined)
inactive: [1] | [3] | [7] | [8] | [9]

Clc1cc(Cl)c(Cl)c(Cl)c1Cl
not listed: [2] | [6]
inactive: all other assays above

C=C(C)C1CC=C(C)C(OC(C)=O)C1 (centres undefined)
inactive: [1] | [3] | [4]

Nc1ncnc2nc[nH]c12
inactive: [1] | [3] | [7] | [4] | [6]

C=Cc1ccc(OC(C)=O)cc1
not listed: [2] | [5] | [9]
inactive: all other assays above

CC(=O)OCC=C(C)C
not listed: [2] | [7]
inactive: all other assays above

O=C(OCCc1ccccc1)c1ccccc1
not listed: [2] | [7] | [8]
inactive: all other assays above

CCCCC1CCC(=O)O1 (centres undefined)
not listed: [2] | [7]
inactive: all other assays above

CC1CC(=O)CC(C)(C)C1 (centres undefined)
not listed: [2] | [5] | [7]
inactive: all other assays above

From PubChem BioAssay (EPA / NIEHS)
